Results published in PubChem BioAssay (NCATS).
Results filed as inconclusive are left out. Active and inactive are the calls of the source. Calls come from the whole dose curve; as a rule, active = well fitted inhibition curve with a large enough effect; inconclusive = small, poorly fitted or top-dose-only effect; inactive = flat fitted curve, though single readings scatter.

What was measured:
CRL-7250 = normal cell line; experiment: Cytotoxic Profiling of Annotated Libraries Using Quantitative High-Throughput Screening (AID 1296008); settings: Five cell lines viability, CellTiter-Glo ATP luminescence, 48-72 h; stronger effect = lower value; for max response: % is set by controls: 0 for no effect and ±100 for the full control effect
Procedure, shortened: (§1)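 Cells exposed to compounds for 48 or 72 hr at 37 degrees Celsius. Viability read as ATP-coupled luminescence with CellTiter-Glo after 10 min at room temperature.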

HEK293 = experiment: as above; settings: Five cell lines viability, CellTiter-Glo ATP luminescence, 48-72 h; stronger effect = lower value
Procedure, shortened: as §1

HaCat [1] = experiment: as above; settings: Five cell lines viability, CellTiter-Glo ATP luminescence, 48-72 h; stronger effect = lower value
Procedure, shortened: as §1

KB-3-1 = experiment: as above; settings: Five cell lines viability, CellTiter-Glo ATP luminescence, 48-72 h, stronger effect = lower value
Procedure, shortened: as §1

NIH3T3 = experiment: as above; settings: Five cell lines viability, CellTiter-Glo ATP luminescence, 48-72 h; stronger effect = lower value
Procedure, shortened: as §1

HACAT [2] = experiment: qHTS assay to identify novel small-molecules to repurpose for Merkel cell carcinoma treatment (AID 1296009); settings: MCC and control cell lines, CellTiter-Glo viability, 72 h; at 44.8 µM (top of the series) unless noted
Procedure, shortened: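 Dose-response viability screen; 72 hr exposure at 37 degree celsius; CellTiter-Glo added, 10 min room temperature, luminescence read; RLUs scaled between no-cell and DMSO wells.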

TAB109 = experiment: qHTS profiling for inhibitors of Plasmodium falciparum proliferation (AID 504749);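 note: 0% = DMSO vehicle and full inhibition = artemisinin control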; settings: P. falciparum in erythrocytes, SYBR Green DNA, 72 h; series mostly up to 28.7 µM
Procedure, shortened: (§2)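 Each compound contacts P. falciparum-infected red blood cells for 72 h at 37 C; lysis buffer (Tris, EDTA, saponin, Triton X, SYBR Green I) is added and fluorescence measured next morning; values normalized to controls.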

TAB113 = experiment: as above; settings: P. falciparum in erythrocytes, SYBR Green DNA, 72 h; series mostly up to 28.7 µM
Procedure, shortened: as §2

TAB165 = experiment: as above; settings: P. falciparum in erythrocytes, SYBR Green DNA, 72 h; series mostly up to 28.7 µM
Procedure, shortened: as §2

W2 = experiment: as above; settings: P. falciparum in erythrocytes, SYBR Green DNA, 72 h; series mostly up to 28.7 µM
Procedure, shortened: as §2
Note: nearly all actives have a fitted effect of over 60% in size.

CC(=O)N(CC(O)CN(C(C)=O)c1c(I)c(C(=O)NCC(O)CO)c(I)c(C(=O)NCC(O)CO)c1I)c1c(I)c(C(=O)NCC(O)CO)c(I)c(C(=O)NCC(O)CO)c1I (configuration not stated)
inactive: max response (CRL-7250) -0.159% | max response (HEK293) -0.57% | max response (HaCat [1]) -14.3% | max response (KB-3-1) 0.0705% | outcome (NIH3T3)

CC1(C)S[C@@H]2[C@H](NC(=O)C(C(=O)O)c3ccccc3)C(=O)N2[C@H]1C(=O)O (some centres not stated)
inactive: max response (CRL-7250) -9.98% | outcome (HEK293) | max response (HaCat [1]) -0.997% | max response (KB-3-1) 3.76% | max response (NIH3T3) -1.06%

CC(=O)N[C@H]1[C@H]([C@H](O)[C@H](O)CO)OC(C(=O)O)=C[C@@H]1N=C(N)N
inactive: max response (CRL-7250) -5.6% | max response (HEK293) 1.78% | outcome (HaCat [1]) | max response (KB-3-1) 6.48% | outcome (NIH3T3) | outcome (HACAT [2])

Cn1cc(C(=O)[C@@H]2CCc3nc[nH]c3C2)c2ccccc21
inactive: outcome (CRL-7250) | max response (HEK293) 3.07% | outcome (HaCat [1]) | max response (KB-3-1) -12.7% | max response (NIH3T3) -0.574% | outcome (HACAT [2])

C[n+]1ccccc1/C=N/O
inactive: max response (CRL-7250) -2.33% | max response (HEK293) -5.72% | outcome (HaCat [1]) | max response (KB-3-1) -1.46% | outcome (NIH3T3) | outcome (HACAT [2])

COC(=O)N/N=C/c1c[n+]([O-])c2ccccc2[n+]1[O-]
inactive: max response (CRL-7250) 4.42% | outcome (HEK293) | max response (HaCat [1]) -20.3% | max response (KB-3-1) -2.23% | max response (NIH3T3) -11.1%

Cc1ccsc1/C=C/C1=NCCCN1C
inactive: max response (CRL-7250) 3.4% | max response (HEK293) -1.17% | max response (HaCat [1]) 3.54% | max response (KB-3-1) -0.196% | outcome (NIH3T3)

CCC(C)(CN(C)C)OC(=O)c1ccccc1 (configuration not stated)
inactive: max response (CRL-7250) -17.5% | outcome (HEK293) | outcome (HaCat [1]) | max response (KB-3-1) 0.865% | max response (NIH3T3) -14.8% | outcome (HACAT [2])

C1CCN2C[C@@H]3C[C@@H](CN4CCCC[C@@H]34)[C@H]2C1
inactive: outcome (CRL-7250) | max response (HEK293) -9.35% | outcome (HaCat [1]) | max response (KB-3-1) 4.47% | max response (NIH3T3) 3.41% | outcome (HACAT [2])

Nc1ccncc1N
inactive: Potency (TAB109) | Potency (TAB113) | Potency (TAB165) | Potency (W2) | max response (CRL-7250) -6.31% | max response (HEK293) -11.7% | outcome (HaCat [1]) | max response (KB-3-1) 10.8% | max response (NIH3T3) -1.29% | outcome (HACAT [2])

O=C(O)c1cc(=O)c2ccccc2o1
inactive: Potency (TAB109) | Potency (TAB113) | Potency (TAB165) | max response (CRL-7250) 2.58% | max response (HEK293) -0.978% | outcome (HaCat [1]) | max response (KB-3-1) -5.78% | outcome (NIH3T3) | outcome (HACAT [2])

Cc1ccc(S(=O)(=O)NC(=O)NC2CCCCC2)cc1
inactive: Potency (TAB109) | Potency (TAB113) | Potency (TAB165) | Potency (W2) | outcome (CRL-7250) | max response (HEK293) 2.4% | outcome (HaCat [1]) | max response (KB-3-1) 3.8% | max response (NIH3T3) 0.0689% | outcome (HACAT [2])

CN1C(C)(C)CCCC1(C)C
inactive: Potency (TAB109) | Potency (TAB113) | Potency (TAB165) | Potency (W2) | max response (CRL-7250) -19.2% | max response (HEK293) -21.6% | outcome (HaCat [1]) | max response (KB-3-1) 7.25% | max response (NIH3T3) -1.07% | outcome (HACAT [2])

CC(C)NC[C@@H](O)COc1ccc(CC(N)=O)cc1
inactive: max response (CRL-7250) -2.68% | outcome (HEK293) | outcome (HaCat [1]) | max response (KB-3-1) 3.62% | max response (NIH3T3) -2.96% | outcome (HACAT [2])

Cc1c(N(C)C)c(=O)n(-c2ccccc2)n1C
inactive: Potency (TAB109) | Potency (TAB113) | Potency (TAB165) | Potency (W2) | outcome (CRL-7250) | max response (HEK293) -3.5% | outcome (HaCat [1]) | max response (KB-3-1) -5.96% | max response (NIH3T3) 4.65% | outcome (HACAT [2])

C/C(=C(\CCO)SS/C(CCO)=C(\C)N(C=O)Cc1cnc(C)nc1N)N(C=O)Cc1cnc(C)nc1N
inactive: outcome (CRL-7250) | max response (HEK293) -0.967% | outcome (HaCat [1]) | max response (KB-3-1) -5.06% | max response (NIH3T3) -2.04% | outcome (HACAT [2])

O=S1(=O)OC(c2ccc(O)cc2)(c2ccc(O)cc2)c2ccccc21
inactive: Potency (TAB109) | Potency (TAB113) | Potency (TAB165) | Potency (W2) | outcome (CRL-7250) | max response (HEK293) -9.72% | outcome (HaCat [1]) | max response (KB-3-1) 15.7% | outcome (NIH3T3) | outcome (HACAT [2])

O=C1c2cccc(O)c2C(=O)c2c(O)cccc21
inactive: Potency (TAB109) | Potency (TAB113) | Potency (TAB165) | max response (CRL-7250) -1.24% | max response (HEK293) -0.119% | outcome (HaCat [1]) | max response (KB-3-1) 2.38% | max response (NIH3T3) -0.518% | outcome (HACAT [2])

CC(=O)Oc1cccc(C)c1
inactive: Potency (TAB109) | Potency (TAB113) | Potency (TAB165) | Potency (W2) | max response (CRL-7250) 2.1% | max response (HEK293) -2.07% | outcome (HaCat [1]) | max response (KB-3-1) -6.53% | max response (NIH3T3) -2.31% | outcome (HACAT [2])

C[C@@H](c1ncncc1F)C(O)(Cn1cncn1)c1ccc(F)cc1F (some centres not stated)
inactive: max response (CRL-7250) -4.65% | max response (HEK293) 2.6% | outcome (HaCat [1]) | max response (KB-3-1) -2.08% | max response (NIH3T3) -3.08% | outcome (HACAT [2])

Cc1c(Cn2ccnc2)c2ccccc2n1CCC(=O)O
inactive: Potency (TAB109) | Potency (TAB113) | Potency (TAB165) | Potency (W2) | max response (CRL-7250) 0.62% | max response (HEK293) 1.95% | outcome (HaCat [1]) | max response (KB-3-1) -18.7% | max response (NIH3T3) 3.45% | outcome (HACAT [2])

CC[C@H](C)[C@H](N)C(=O)O
inactive: max response (CRL-7250) -1.3% | max response (HEK293) -2.12% | outcome (HaCat [1]) | max response (KB-3-1) -15.9% | max response (NIH3T3) -5.18% | outcome (HACAT [2])
